Only some compounds are listed: those with a hit (about 19% of all), similar ones and a draw of the others.
HT1080 IDH1KD tx: HT-1080 IDH1 knockdown cell toxicity (counter line) | HT-1080 IDH1 knockdown viability, ATP luminescence, 48 h | hit rate 2% among 360,000 | Potency, µM (titrated, usually from 46.1 µM), hits mostly cytotoxic | AID 686971
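Viability of IDH1-knockdown HT-1080 fibrosarcoma cells was assessed by CellTiter-Glo after 48 h at 37 °C with titrated compound; concentration-effect curves were classified by fit quality and response size.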
DT40 TDP1 CPT: DT40-hTDP1 cell growth loss with CPT | chicken DT40 Tdp1-/-;hTDP1 cells + 20 nM CPT, ATP luminescence, 48 h | AID 686979 | Potency, µM (titrated, usually from 46.2 µM), most hits filed as inhibitors | hit rate 12% among 420,000; further: nearly all actives have a fitted effect of over 55% in size
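Cell growth measured by CellTiter-Glo luminescence after a minimum 48 h, 37 C compound exposure with 20 nM CPT in Tdp1-knockout DT40 cells stably expressing hTDP1, seeded 400/well; qHTS titration format.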
TDP1 cell noCPT: qHTS for Inhibitors of human tyrosyl-DNA phosphodiesterase 1 (TDP1): qHTS in cells in absence of CPT | Potency, µM (doses to about 46.2 µM), most hits filed as inhibitors | hit rate 15% among 420,000 | DT40 Tdp1-/- hTDP1 cells, no CPT, ATP luminescence, 48 h; further: nearly all actives have a fitted effect of over 55% in size
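Growth of hTDP1-complemented DT40 Tdp1-knockout cells is measured by ATP luminescence after at least 48 hr compound exposure at 37 °C, with DMSO substituting for the 20 nM CPT used in the parallel screen.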
IL1B secr inh: inflammasome signaling inhibition, IL-1 beta readout. THP-1 LPS/ATP IL-1B secretion, AlphaLISA, 16 h; hits give low values. activity change, % at 57.5 µM. hit rate 4.7% among 360,000; in the data active means activity change below about -50%; inconclusive means mostly about -30% to -49%
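THP-1 cells pretreated 1 hr with compounds (up to 57.5 uM final), then stimulated with LPS (250 ng/mL final) plus ATP (1.25 mM final); secreted IL-1B measured by AlphaLISA after 16 hr, decreased signal indicating inhibition.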
HT1080-NT tox: kills 2HG-producing HT-1080-NT fibrosarcoma cells; HT-1080-NT fibrosarcoma viability, CellTiter-Glo ATP luminescence, 48 h; Potency, µM (series often up to 46.1 µM), actives largely listed as cytotoxic; hit rate 1.6% among 360,000; AID 686970;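 further: NT is the 2HG producing partner of a matched IDH1 knockdown line; nearly all actives have a fitted effect of over 55% in size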
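Toxicity toward the 2HG-producing NT line was scored as %Activity, normalised to DMSO and no-cell wells, from CellTiter-Glo luminescence after 48 hours' treatment.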
Each line names hits and unclear results; the compound was inactive in the other large screens; ! = not confirmed by another sample. Unless noted, the call rests on the fitted dose curve; in most records, active means well fitted curve in the direction sought with a large enough effect; inconclusive means small, poorly fitted or top-dose-only effect, or another doubt; inactive means no such curve, though single readings can be large; an effect the other way counts as inactive or inconclusive.

CCCCn1c(N)c(N(CCC(C)C)C(=O)COC(=O)/C=C/c2ccc(F)cc2)c(=O)[nH]c1=O	DT40 TDP1 CPT inconclusive, TDP1 cell noCPT inconclusive
O=C(Nc1ccc(Cl)c(S(=O)(=O)N2CCOCC2)c1)c1ccc2c(c1)OCCO2	DT40 TDP1 CPT inconclusive, TDP1 cell noCPT inconclusive
Cc1cc(Br)cn2c(Cc3ccsc3)c(C3CCCCC3)nc12	DT40 TDP1 CPT inconclusive, TDP1 cell noCPT inconclusive
COc1cc2c(cc1NC(=O)C(C)Oc1ccccc1)oc1ccccc12 (configuration not stated)	DT40 TDP1 CPT 15µM, TDP1 cell noCPT inconclusive (no result: HT1080 IDH1KD tx, IL1B secr inh, HT1080-NT tox)
CC1(c2ccccc2)NC(=O)N(CC(=O)NNC(=O)c2ccccc2)C1=O (configuration not stated)	none
CCOc1ncccc1C(=O)N1CCN(c2ccc(C(F)(F)F)cn2)CC1	DT40 TDP1 CPT inconclusive, TDP1 cell noCPT 10µM
Cc1nc2oc3c(NCc4ccccn4)ncnc3c2c2c1COC(C)(C)C2	TDP1 cell noCPT inconclusive
C=CCNc1nc(-c2sc(NC(C)=O)nc2C)cs1	DT40 TDP1 CPT 10.3µM, TDP1 cell noCPT 16.4µM, IL1B secr inh -57.6
Cc1ccc(C)c(NC(=O)Cn2cc(C(=O)c3ccncc3)c(=O)c3cc(F)ccc32)c1	none (no result: HT1080 IDH1KD tx, IL1B secr inh, HT1080-NT tox)
COc1ccccc1CCC(=O)N1CCOc2c(cc(-c3cnc4ccccc4c3)cc2OC)C1	none (no result: HT1080 IDH1KD tx, IL1B secr inh, HT1080-NT tox)
O=C(O)c1ccccc1C(=O)NNc1ccc(Cl)cc1Cl	none
CNC(=S)N1CCC(C(=O)c2ccc(Cl)cc2)CC1	none
O=C(NCc1ccc2c(c1)OCO2)C1CCCN(S(=O)(=O)c2cccc3cccnc23)C1 (configuration not stated)	DT40 TDP1 CPT inconclusive, TDP1 cell noCPT 16µM
CCCCSc1nnc2c(n1)OC(c1ccc(C)s1)Nc1ccccc1-2 (configuration not stated)	DT40 TDP1 CPT 18.4µM, TDP1 cell noCPT 11.6µM (no result: HT1080 IDH1KD tx, IL1B secr inh, HT1080-NT tox)
CC12CCC(=O)C=C1C(F)CC1C2C(O)CC2(C)C1CCC2(O)C(=O)CO (configuration not stated)	HT1080 IDH1KD tx inconclusive (no result: IL1B secr inh)
O=C(OCC(=O)N1CCN(c2ccccc2)CC1)c1cccc(Cl)c1	none
NC(COCc1ccccc1)c1csc(Nc2nccc(C(F)(F)F)n2)n1 (configuration not stated)	DT40 TDP1 CPT inconclusive, TDP1 cell noCPT inconclusive
O=C(c1cc2nc(-c3ccc(Cl)cc3)cc(C(F)(F)F)n2n1)N1CCOCC1	DT40 TDP1 CPT inconclusive
C[C@H](CO)N1C[C@H](C)[C@@H](CN(C)C(=O)Nc2ccccc2)Oc2ccc(NC(=O)Nc3ccc4c(c3)OCO4)cc2C1=O	none
CC(=O)N1c2c(cc(Br)cc2S(=O)(=O)N2CCN(c3ccccc3)CC2)CC1C (configuration not stated)	DT40 TDP1 CPT 23µM, TDP1 cell noCPT 16µM (no result: HT1080 IDH1KD tx, IL1B secr inh, HT1080-NT tox)
C#Cc1cccc(Nc2ncnc3cc(OC)c(OC)cc23)c1	DT40 TDP1 CPT inconclusive, TDP1 cell noCPT 23µM (no result: HT1080 IDH1KD tx, IL1B secr inh, HT1080-NT tox)
O=C(NCCc1ccccc1)C(=O)NCC(c1cccs1)S(=O)(=O)c1cccs1 (configuration not stated)	DT40 TDP1 CPT 16µM, TDP1 cell noCPT inconclusive (no result: HT1080 IDH1KD tx, IL1B secr inh, HT1080-NT tox)
Cc1ccc(Cl)cc1N1CCN(C(=O)CCn2c(=O)c3cccn3c3cccnc32)CC1	DT40 TDP1 CPT 9.2µM, TDP1 cell noCPT 6.5µM (no result: HT1080 IDH1KD tx, IL1B secr inh, HT1080-NT tox)
COCCN(C(=O)c1snc(C(N)=O)c1N)C(C(=O)NC1CCCCC1)c1ccc(N(C)C)cc1 (configuration not stated)	TDP1 cell noCPT 15µM
C/C(=N\Nc1ccc(S(N)(=O)=O)cc1[N+](=O)[O-])c1cccnc1	none
O=C(O)C1CCCN1C(=O)NC1CCCCC1 (configuration not stated)	none
COCCCN1C(=O)c2[nH]nc(-c3cc(C)cc(C)c3O)c2C1c1ccc(O)c(OC)c1 (configuration not stated)	DT40 TDP1 CPT 21µM, TDP1 cell noCPT inconclusive
O=C(NCc1ccc(F)cc1)C1CCN(S(=O)(=O)N2CCCC2)CC1	DT40 TDP1 CPT inconclusive, TDP1 cell noCPT 16.4µM
O=C(c1cc2c(s1)-c1ccccc1OC2)N1CCCC1	DT40 TDP1 CPT inconclusive, TDP1 cell noCPT inconclusive
O=C1OC(c2ccccc2)(c2ccc(O)cc2)c2ccccc21 (configuration not stated)	HT1080 IDH1KD tx inconclusive, DT40 TDP1 CPT inconclusive, TDP1 cell noCPT inconclusive, HT1080-NT tox 21µM
CCOc1ccc(NC(=S)NNC(=O)c2ccc(Br)cc2)cc1	TDP1 cell noCPT inconclusive, IL1B secr inh -64
CNS(=O)(=O)c1cccc(C(=O)OCC(=O)NC(C)CCc2ccccc2)c1 (configuration not stated)	none
COc1cc(OC)cc(OC2(C)CCN(Cc3ccc(OC(C)C)cc3)C2)c1 (configuration not stated)	HT1080 IDH1KD tx inconclusive, DT40 TDP1 CPT 26µM, TDP1 cell noCPT 23µM
CCNc1ncc2nc(-c3ccc(Cl)cc3)c(=O)n(C[C@H]3CCCO3)c2n1	none (no result: HT1080 IDH1KD tx, IL1B secr inh, HT1080-NT tox)
COc1ccc(NC(=O)C(c2ccccc2)N(C)C(=O)c2ccc(=O)[nH]c2)cc1 (configuration not stated)	none
COc1cccc(OC)c1C(=O)NC(C)C12CC3CC(CC(C3)C1)C2 (configuration not stated)	DT40 TDP1 CPT inconclusive, TDP1 cell noCPT inconclusive
CCOC(=O)[C@]12CCC=C1N(Cc1cccc3ccccc13)C(=O)[C@H](CC(=O)N1CCN(C(=O)c3ccco3)CC1)C2	DT40 TDP1 CPT 18µM, TDP1 cell noCPT inconclusive, IL1B secr inh inconclusive
CCCCC[C@@H](/C=C/C1C(=O)C=C[C@H]1C/C=C\CCCC(=O)OC)OC(C)=O (some centres not stated)	HT1080 IDH1KD tx inconclusive, DT40 TDP1 CPT 9.2µM, TDP1 cell noCPT 6.5µM, IL1B secr inh -101, HT1080-NT tox inconclusive
CC(C)Cn1c(N)c(C(=O)CSc2ncn[nH]2)c(=O)n(C)c1=O	TDP1 cell noCPT inconclusive
COc1ccc(C(=O)Nc2ccccc2C(=O)NCCN2CCOCC2)cc1	IL1B secr inh inconclusive
Cc1ccc(N2CCN(C(=O)c3cc(S(=O)(=O)N4CCCCC4)c[nH]3)CC2)c(C)c1	DT40 TDP1 CPT 16µM, TDP1 cell noCPT 16µM (no result: HT1080 IDH1KD tx, IL1B secr inh, HT1080-NT tox)
Cn1c(N2CCN(C(c3ccccc3)c3ccccc3)CC2)nc2ccccc21	HT1080 IDH1KD tx inconclusive, DT40 TDP1 CPT inconclusive, TDP1 cell noCPT 18µM, IL1B secr inh -84, HT1080-NT tox inconclusive
Cc1ncc(C(O)c2ccc(N(C)C)cc2)n1Cc1ccccc1 (configuration not stated)	DT40 TDP1 CPT inconclusive, TDP1 cell noCPT 23µM
Cc1cccc(N2C(=O)c3cccc4cccc(c34)C2=O)c1	TDP1 cell noCPT inconclusive
Cc1[nH]nc2nc(SCC(=O)NCC3CCCO3)n(-c3ccc(Br)cc3)c(=N)c12 (configuration not stated)	DT40 TDP1 CPT 15µM, TDP1 cell noCPT inconclusive

Screening results from PubChem BioAssay.
